# PubChem BioAssay
# Unmarked numbers belong to inactive results. How the calls were made is not given here.
# Molecular target: Pantothenate synthetase (Mycobacterium tuberculosis (strain ATCC 25618 / H37Rv)) (UniProt P9WIL5)
# Experiment: Coupled enzyme confirmation of inhibitors against recombinant Mtb PanC (AID 375);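 further: 0% = full reaction with vehicle and 100% = no enzyme background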
# Settings: coupled enzyme assay; at 10 µM, hits give high values
# Pantothenate synthetase (Mycobacterium tuberculosis (strain ATCC 25618 / H37Rv)), sequence (P9WIL5 whole entry, looked up): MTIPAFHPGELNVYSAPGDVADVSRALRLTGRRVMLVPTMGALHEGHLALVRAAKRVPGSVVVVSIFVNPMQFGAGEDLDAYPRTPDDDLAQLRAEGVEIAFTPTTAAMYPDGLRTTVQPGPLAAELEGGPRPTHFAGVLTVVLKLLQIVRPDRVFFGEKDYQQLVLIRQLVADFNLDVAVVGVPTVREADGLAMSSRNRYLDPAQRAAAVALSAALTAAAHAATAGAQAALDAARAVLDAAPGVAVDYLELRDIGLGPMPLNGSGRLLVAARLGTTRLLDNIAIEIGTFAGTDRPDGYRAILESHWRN
row,Compound,inhibition
1,CCN(CC)S(=O)(=O)c1ccc(N2CCCC2)c(C(=O)OCC(=O)/C(C#N)=C(\C)N)c1,6%
2,CCOC(=O)CSc1ncnc2c1cnn2-c1ccc(C)cc1,15%
3,CCCC(=O)Nc1ccc(NC(=O)C2CC2)cn1,2%
4,c1ccc(CCn2nnnc2CN2CCN(C3CCCC3)CC2)cc1,2%
5,CCOC(=O)C1CCN(C(=O)Nc2ccc3snnc3c2)CC1,6%
6,CN(CC(=O)Nc1ccc2c(c1)OCCO2)S(=O)(=O)c1ccc(Br)s1,6%
7,Cc1ccc(C)c(N2CCN(CCCNC(=O)Cn3cc4c(n3)CCC(C)C4)CC2)c1 (configuration not stated),8%
8,CCCC(=O)Nc1ccc(OCC(=O)OC)cc1,5%
9,COc1cc(OC)cc(C(=O)NCc2n[nH]c(=S)n2-c2ccccc2OC)c1,0%
10,Cn1c(/C(C#N)=C/Nc2ccccn2)nc2ccccc21,0%
11,CCOC(=O)c1oc2cccc(OC(C)=O)c2c1C,4%
12,Fc1cccc(Nc2ncnc3c2cnn3-c2ccccc2)c1,2%
13,Cc1ccc2cc(CN(Cc3ccc(F)cc3)Cc3nnnn3C3CCCC3)c(=O)[nH]c2c1,6%
14,COc1ccccc1NC(=O)c1ccc(NC(=O)CSc2nnnn2C)cc1,1%
15,COc1ccc(NC(=O)Cn2nnc(-c3ccccc3N)n2)cc1OC,0%
16,CCOC(=O)C1(c2ccccc2)NC(c2ccc(N(C)C)cc2)C2C(=O)N(C)C(=O)C21 (configuration not stated),0%
17,O=C(NCc1ccccc1)C1CCCN(S(=O)(=O)c2cccnc2)C1 (configuration not stated),0%
